Where “and” joins values, the source holds several entries; their conditions need not be identical. Equal values may be shown once. About 83,000 compounds went through this panel and 20% of them were active in at least one assay; those are over-represented in the sample as a whole.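 Cell lines were cultured in 96-well plates, exposed to a single compound concentration, and assessed for percent growth 48 hours later.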 Calls of active or inactive are those of the source. How the source made its calls: active means growth percent below 10; inactive means the rest.
Experiments:
Experiment in all cases: NCI-60 one-dose screen, 48 h (100 = growth as untreated, 0 = no growth, -100 = all killed)
[1] = test system: NCI-H23 lung
[2] = test system: NCI-H226 lung
[3] = test system: NCI-H322M lung; details: 10 µM unless noted
[4] = test system: HOP-62 NSCLC
[5] = test system: NCI-H460 lung
[6] = test system: HOP-92 NSCLC
[7] = test system: NCI-H522 lung
[8] = test system: A549/ATCC NSCLC
[9] = test system: 786-0 renal
[10] = test system: COLO 205 colon

Measured: growth

O=C(CC1(O)C(=O)Nc2ccc(Br)cc21)c1ccc(Cl)cc1 (stereo unspecified)
inactive: [1]; 10 µM unless noted 96.8% | [2]; 10 µM unless noted 80.1% | [3] 105% | [4]; 10 µM unless noted 88.7% | [5]; 10 µM unless noted 106% | [6]; 10 µM unless noted 86.1% | [7]; 10 µM unless noted 81% | [8]; 10 µM unless noted 90.5% | [9]; 10 µM unless noted 114% | [10]; 10 µM unless noted 109%

COc1ccc(C(=O)/C=C/c2ccc(OCc3ccc(Cl)cc3)cc2)cc1OC
active: [2]; 100 µM -7.94% | [4]; 100 µM 5.95% | [5]; 100 µM 6.18% | [7]; 100 µM 2.45% | [9]; 100 µM -13.2%
inactive: [1]; 10 µM 84.1% | [1]; 100 µM 29.2% | [2]; 10 µM 87.1% | [3] 40.4% [100 µM] | [4]; 10 µM 104% | [5]; 10 µM 95.3% | [6]; 10 µM 104% | [6]; 100 µM 12.5% | [7]; 10 µM 82.5% | [8]; 10 µM 85.9% | [8]; 100 µM 13.7% | [9]; 10 µM 106% | [10]; 10 µM 117% | [10]; 100 µM 41.8%

CC(=O)/C=C/c1ccc(OCc2ccc(C(C)(C)C)cc2)cc1
active: [6]; 100 µM -14.7% | [7]; 100 µM -8.78% | [10]; 100 µM -65.6%
inactive: [1]; 10 µM 52.5% | [1]; 100 µM 31.7% | [2]; 10 µM 77.5% | [2]; 100 µM 38.3% | [3] 19.4% [100 µM] | [4]; 10 µM 88% | [4]; 100 µM 26.8% | [5]; 10 µM 84.4% | [5]; 100 µM 24.6% | [6]; 10 µM 89.5% | [7]; 10 µM 76.1% | [8]; 10 µM 80.3% | [8]; 100 µM 41.8% | [9]; 10 µM 91.9% | [9]; 100 µM 20.7% | [10]; 10 µM 78.6%

CC(=O)/C=C/c1ccc(OCc2ccc(Cl)cc2)cc1
inactive: [1]; 10 µM 90.9% | [1]; 100 µM 37.1% | [2]; 10 µM 100% | [2]; 100 µM 49.6% | [3] 52.5% [100 µM] | [4]; 10 µM 110% | [4]; 100 µM 44.9% | [5]; 10 µM 101% | [5]; 100 µM 26.1% | [6]; 10 µM 91.8% | [6]; 100 µM 11% | [7]; 10 µM 90.4% | [8]; 10 µM 75.9% | [8]; 100 µM 34.1% | [9]; 10 µM 88.1% | [9]; 100 µM 51.2% | [10]; 10 µM 122%
active: [7]; 100 µM -3.06% | [10]; 100 µM -21.9%

CCOC(=O)c1nnn(Cc2cc(=O)oc3c2ccc2ccccc23)c1C
inactive: [1]; 10 µM unless noted 102% | [2]; 10 µM unless noted 105% | [3] 98% | [4]; 10 µM unless noted 106% | [5]; 10 µM unless noted 104% | [6]; 10 µM unless noted 98.8% | [7]; 10 µM unless noted 96.3% | [8]; 10 µM unless noted 102% | [9]; 10 µM unless noted 102% | [10]; 10 µM unless noted 107%

CN(C)CC1(C)Cc2ccsc2C1O (stereo unspecified)
inactive: [1]; 10 µM unless noted 106% and 109% | [2]; 10 µM unless noted 105% | [3] 119% | [4]; 10 µM unless noted 105% and 108% | [5]; 10 µM unless noted 112% and 108% | [6]; 10 µM unless noted 101% and 108% | [7]; 10 µM unless noted 94.5% and 94.3% | [8]; 10 µM unless noted 112% and 110% | [9]; 10 µM unless noted 97.2% and 94.9% | [10]; 10 µM unless noted 106% and 105%

Cc1nc(-n2[nH]c(=O)ccc2=O)sc1N=Nc1ccccc1
inactive: [1]; 10 µM unless noted 103% | [2]; 10 µM unless noted 85.3% | [3] 97.3% | [4]; 10 µM unless noted 94.3% | [5]; 10 µM unless noted 102% | [6]; 10 µM unless noted 96.6% | [7]; 10 µM unless noted 103% | [8]; 10 µM unless noted 104% | [9]; 10 µM unless noted 94.4% | [10]; 10 µM unless noted 112%

COc1cc(-c2nc3occn3c2-c2ccnc(NCCCNS(=O)(=O)c3ccc(O)cc3)n2)ccc1F
inactive: [1]; 10 µM unless noted 92.6% | [2]; 10 µM unless noted 96.8% | [3] 113% | [4]; 10 µM unless noted 95% | [5]; 10 µM unless noted 102% | [6]; 10 µM unless noted 86.7% | [7]; 10 µM unless noted 72.4% | [8]; 10 µM unless noted 94.3% | [9]; 10 µM unless noted 122% | [10]; 10 µM unless noted 45%

NC(N)=NC(N)=NCCCc1ccco1
inactive: [1]; 10 µM unless noted 105% | [2]; 10 µM unless noted 111% | [3] 105% | [4]; 10 µM unless noted 101% | [5]; 10 µM unless noted 108% | [6]; 10 µM unless noted 95.4% | [7]; 10 µM unless noted 93.6% | [8]; 10 µM unless noted 102% | [9]; 10 µM unless noted 112% | [10]; 10 µM unless noted 111%

CC(=O)/C=C/c1ccc(N(C)Cc2ccc(C(C)(C)C)cc2)cc1
inactive: [1]; 10 µM 75.5% | [2]; 10 µM 85.1% | [4]; 10 µM 97.6% | [5]; 10 µM 96.9% | [6]; 10 µM 77.3% | [7]; 10 µM 77.1% | [8]; 10 µM 89.6% | [9]; 10 µM 97.3% | [10]; 10 µM 113%
active: [1]; 100 µM -10.1% | [2]; 100 µM -82.3% | [3] -64.5% [100 µM] | [4]; 100 µM -34.8% | [5]; 100 µM -63.7% | [6]; 100 µM -92.6% | [7]; 100 µM -76.4% | [8]; 100 µM -48.6% | [9]; 100 µM -75% | [10]; 100 µM -72%

— PubChem BioAssay (NCI)
